Screening data (PubChem)
Only some compounds are listed: those with a hit (about 2.9% of all), similar ones and a draw of the others.
PAFAH1B3 inh – PAFAH1B3 (human) inhibition | recombinant PAFAH1B3, FP-rhodamine probe, fluorescence polarization | inhibition, % at 3.39 µM | 0.28% of 340,000 active;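 active = inhibition above the screen-wide average of all tested compounds plus 3 SD, cut at about 25% in these data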;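 note: 0% = enzyme with DMSO only and 100% = wells lacking PAFAH1B3 protein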
Target sequence (Q15102 whole entry, looked up): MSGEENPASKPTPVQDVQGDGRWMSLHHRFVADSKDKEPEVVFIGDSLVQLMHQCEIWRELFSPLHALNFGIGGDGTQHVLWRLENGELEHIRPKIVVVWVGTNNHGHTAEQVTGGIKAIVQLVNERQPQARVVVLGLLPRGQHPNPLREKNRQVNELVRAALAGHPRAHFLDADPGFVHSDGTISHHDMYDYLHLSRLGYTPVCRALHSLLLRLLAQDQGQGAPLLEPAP
PAFAH2 FP inh – PAFAH2 (human) inhibition; recombinant PAFAH2, FP-rhodamine activity probe, fluorescence polarization; 0.99% of 340,000 active; Q99487; inhibition, % at 3.39 µM; AID 492956;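 active = inhibition above the mean over all tested compounds plus 3 SD, cut at about 30% in these data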;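 note: inhibitors block probe labeling of enzyme so polarization drops; 0% = enzyme with DMSO and 100% = wells lacking PAFAH2 protein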
EBNA-1 inhibitor – blocks EBNA-1 binding to DNA; EBNA-1 DNA binding, fluorescence polarization; inhibition, % at 14.8 µM; 0.34% of 300,000 active; AID 1950; in the data active = inhibition above about 28%
PAFAH1B2 inh – PAFAH1B2 (human) inhibition; P68402; recombinant PAFAH1B2, FP-rhodamine activity probe, fluorescence polarization; 1.2% of 340,000 active; inhibition, % at 3.39 µM; AID 492953;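 active = inhibition above the mean of all tested compounds plus 3 SD, cut at about 24% in these data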;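 note: 0% = enzyme with DMSO and 100% = wells lacking PAFAH1B2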
ZTA counter – counter-screen for EBNA-1 inhibitors: inhibitors of Epstein-Barr virus ZTA. P03206. ZTA-DNA binding, fluorescence polarization. inhibition, % at 11 µM. 0.15% of 320,000 active. AID 2234; in the data active = inhibition above about 33%
Target sequence (P03206 whole entry, looked up): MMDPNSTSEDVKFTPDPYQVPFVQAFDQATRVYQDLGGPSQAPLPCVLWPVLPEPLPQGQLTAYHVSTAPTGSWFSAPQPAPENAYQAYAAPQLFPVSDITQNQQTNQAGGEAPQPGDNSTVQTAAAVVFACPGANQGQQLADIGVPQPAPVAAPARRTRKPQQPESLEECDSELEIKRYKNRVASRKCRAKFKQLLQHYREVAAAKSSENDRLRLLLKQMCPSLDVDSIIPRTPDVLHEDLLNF
pPAFAH FP inh – pPAFAH (human) enzyme inhibition. Q13093. AID 463082. recombinant pPAFAH, FP-rhodamine probe fluorescence polarization. 1.5% of 330,000 active. inhibition, % at 3.39 µM;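 active = inhibition above the mean inhibition across the screen plus 3 SD, cut at about 25% in these data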;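 note: inhibitors block binding of the rhodamine activity-based probe so polarization drops; 0% = enzyme with DMSO and 100% = wells lacking pPAFAH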
PAFAH2 FP conf – PAFAH2 (human) inhibition, confirmed | shares compounds with PAFAH2 FP inh | recombinant PAFAH2, FP-rhodamine activity probe, fluorescence polarization | inhibition, % at 3.39 µM | 65% of 2,300 active;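 active = mean inhibition over three repeats above a set limit taken from the earlier primary screen, cut at about 30% in these data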;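 note: inhibitor blocks binding of rhodamine activity probe so polarization falls; 0% = enzyme with DMSO and 100% = wells lacking PAFAH2 protein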
* marks the source's active call; other numbers are inactive results; . = no result shown.

SMILES	PAFAH1B3 inh	PAFAH2 FP inh	EBNA-1 inhibitor	PAFAH1B2 inh	ZTA counter	pPAFAH FP inh	PAFAH2 FP conf
N#CC1=C(N)N2C(=C(C#N)C1c1cccc(Br)c1)Nc1ccccc12 (centres undefined)	3.7	18.9	-3.5	-1.1	-4.0	5.7	.
O=C1OC(c2ccccc2)=N/C1=C\C=C\c1ccco1	-3.2	18.6	7.8	1.3	4.5	6.7	.
NC(=O)c1cc([N+](=O)[O-])ccc1Nc1ccccc1	-0.3	-4.7	3.1	7.2	1.3	4.8	.
O=C(COC(=O)C1C2CC3OC(=O)C1C3C2)Nc1cccc(Cl)c1 (centres undefined)	6.9	76.6*	-0.3	5.7	-4.9	2.1	83.6*
Cc1ccsc1C(=O)OCC(=O)NC1CCCC1	-2.7	63.4*	.	3.2	-14.9	21.1	46.7*
COc1cc(-c2cccs2)cc(=O)c2c(C)oc(C)c12	7.3	32.2*	-9.2	4.0	-8.5	22.1	5.9
COCCN(C(=S)Nc1c(C)cc(C)cc1C)C(C)c1cccs1 (centres undefined)	5.0	31.3*	-8.1	1.8	-2.0	7.0	28.2
N#C/C(=C\c1cc(Cl)c(OCc2ccc(Cl)cc2)c(Cl)c1)C(N)=O	.	.	-9.2	.	8.4	9.9	.
Cc1ccc(NC(=O)CCCN2C(=O)/C(=C/C=C/c3ccccc3)SC2=S)cc1	-2.2	-16.6	6.4	1.9	6.0	9.7	.
Cc1cccc(C(=O)Nc2cc(Cl)ccc2-n2cncn2)c1[N+](=O)[O-]	1.1	39.3*	-13.2	1.5	6.8	7.8	31.1*
O=C(Nc1cc(Cl)ccc1O)C1CC(c2ccccc2Cl)=NO1 (centres undefined)	-5.4	32.8*	.	-0.9	.	.	22.2
Cc1ccc(N(C)C(=O)CCS(=O)(=O)c2ccc3c(c2)oc(=O)n3C)cc1	8.7	7.7	-14.8	4.3	-5.7	5.0	.
COc1ccccc1CNC(=O)COC(=O)c1ccc(NC(N)=O)cc1	-3.3	56.0*	-3.3	2.0	16.0	0.5	51.6*
O=C(COC(=O)c1ccc([N+](=O)[O-])cc1Cl)NCc1ccco1	7.6	7.0	.	6.1	-1.0	7.0	.
O=C(COC(=O)C1=COCCO1)Nc1ccc(Br)cc1Br	4.4	57.9*	.	-0.5	.	9.1	45.7*
O=C(COC(=O)c1cc2ccccc2cc1O)NC1CCCCC1	5.1	47.7*	.	2.6	.	8.0	33.4*
CCCCC1=NN2C(=N)CC(=O)N=C2S1	5.6	33.4*	2.9	-0.3	5.1	7.2	6.1
O=C(COC(=O)CCC(NC(=O)OCc1ccccc1)C(=O)OCC(=O)Nc1ccccc1)Nc1ccccc1 (centres undefined)	-7.6	69.7*	1.5	5.5	-21.9	2.8	83.5*
COc1ccccc1CNC(=O)COC(=O)c1ccc(N2CCCC2=O)cc1	6.9	60.2*	.	8.1	-23.8	-0.5	46.4*
CC(C)(C)C(=O)CSc1ccc(S(=O)(=O)N2CCN(Cc3ccccc3)CC2)cn1	5.8	-3.2	.	1.0	-5.9	7.5	.
O=C1CC(c2ccccc2)c2cc(O)ccc2O1 (centres undefined)	-5.9	7.6	-6.6	4.4	13.5	0.8	.
O=C(Cn1[nH]c(=O)c2ccccc2c1=O)NCCN1C(=O)S/C(=C\c2ccccc2)C1=O	3.8	31.5*	.	2.1	.	9.2	4.3
Cc1ccc2c3c(cccc13)-c1ccccc1C2=O	7.8	-10.0	-10.0	0.6	13.1	2.4	.
Cc1ccc(S(=O)(=O)N2CCOCC2)cc1C(=O)OCC(=O)Nc1ccc2c(c1)OCO2	8.4	37.3*	12.1	2.9	-14.2	3.9	22.8
C=CCNC(=S)NNC(=O)c1ccc(=O)n(Cc2ccccc2)c1	.	.	-2.6	.	-12.3	3.7	.
O=C(CCC(NC(=O)OCc1ccccc1)C(=O)OCC(=O)N1CCCCC1)OCC(=O)N1CCCCC1 (centres undefined)	6.7	53.2*	0.1	5.5	-11.3	3.1	47.8*
COc1ccc(/C=C/C(=O)OCC(=O)Nc2cccc(C(C)=O)c2)cc1	0.9	90.2*	0.2	0.1	8.5	-1.1	80.6*
CN(CC(=O)Nc1ccc(Cl)cc1)CC(=O)Nc1ccc(C(N)=O)cc1	3.8	8.0	4.1	7.9	7.7	0.2	.
